Assay [1] in a line: resazurin metabolic signal in HepG2 cells – cell-based, resazurin fluorescence, 24 h, PK04 Diversity Set, profiling panel (AID 1172). Conditions: HepG2 viability, higher = more signal.
Assay [2] can be described thus: budding yeast growth changes without added modifier – OD600, strain BY4716, 24 h, basal condition, primary screen (AID 1173). The following applies: S. cerevisiae BY4716 growth, OD600, 24 h; higher = more signal, called active from +8 up or from −8 down.
The nature of assay [3]: viability profiling in MM1S myeloma cells – cell-based, resazurin fluorescence, basal, 24 h, PK04 Diversity Set, profiling panel (AID 1174).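 Note: MM1S multiple myeloma cell line.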 The following applies: higher = more signal, called active from +8 up or from −8 down. On the technique in general: Alamar Blue is a resazurin reagent that responds to reducing activity.
The target in assay [4] is Dihydroorotate dehydrogenase (quinone), mitochondrial (Plasmodium falciparum (isolate 3D7)) (UniProt Q08210). The assay is described as follows: inhibition of P. falciparum DHODH – biochemical, C-terminal His tag, absorbance 600 nm, primary screen (AID 1175).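 Note: recombinant parasite enzyme with a five histidine tag at its C terminus.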 Conditions: PfDHODH enzyme, DCIP absorbance 600 nm; higher = more signal, called active from +8 up or from −8 down.
Chain of Dihydroorotate dehydrogenase (quinone), mitochondrial (Plasmodium falciparum (isolate 3D7)) (Q08210 whole entry, looked up): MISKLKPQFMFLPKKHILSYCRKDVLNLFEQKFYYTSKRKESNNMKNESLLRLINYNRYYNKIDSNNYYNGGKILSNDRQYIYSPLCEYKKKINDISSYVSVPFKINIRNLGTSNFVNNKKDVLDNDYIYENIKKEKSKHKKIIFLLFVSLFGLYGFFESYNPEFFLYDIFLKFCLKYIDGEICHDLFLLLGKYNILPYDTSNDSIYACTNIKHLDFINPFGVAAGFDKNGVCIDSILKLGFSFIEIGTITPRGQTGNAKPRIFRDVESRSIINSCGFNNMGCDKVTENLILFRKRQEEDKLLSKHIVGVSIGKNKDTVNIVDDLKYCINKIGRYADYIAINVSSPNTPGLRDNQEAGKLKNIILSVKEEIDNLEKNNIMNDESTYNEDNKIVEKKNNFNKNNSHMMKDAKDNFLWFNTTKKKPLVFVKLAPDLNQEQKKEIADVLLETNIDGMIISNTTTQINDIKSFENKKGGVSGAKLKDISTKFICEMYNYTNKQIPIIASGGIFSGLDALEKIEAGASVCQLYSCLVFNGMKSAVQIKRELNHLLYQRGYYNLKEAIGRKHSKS

Assay [5] can be described thus: inhibition of PAO1 biofilm formation – strain PAO1, LB-PBS medium, absorbance 600 nm, primary screen (AID 1176). Conditions: P. aeruginosa PAO1 growth/biofilm, A600, 12 h; higher = more signal.
Assay [6] is described as follows: growth modulation of vineyard yeast isolate – strain RM11-1a, OD600, basal, 24 h, primary screen (AID 1177).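 Note: cultures grown under basal conditions with no added stressor.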 Conditions: S. cerevisiae RM11-1a growth, OD600, 24 h; higher = more signal, called active from +8 up or from −8 down.
Assay [7] can be described thus: growth of efflux-deficient E. coli DRC39 – strain DRC39, OD650, 24 h, E. coli filamentation inducers, primary screen (AID 1178).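 Note: growth measured as culture turbidity by optical density at 650 nm.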 Conditions: E. coli DRC39 acrAB, higher = more signal, called active from +8 up or from −8 down.
Assay [8] can be described thus: growth of efflux-deficient E. coli DRC39 – strain DRC39, OD650, 48 h, E. coli filamentation inducers, primary screen (AID 1179).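 Note: screen aims at cell division blockers that make cells filament.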 Conditions: E. coli DRC39 delta-acrAB growth, higher = more signal, called active from +8 up or from −8 down.
Assay [9] is described as follows: viability profiling in RPMI8226 myeloma cells – cell-based, resazurin fluorescence, basal, 24 h, PK04 Diversity Set, profiling panel (AID 1180).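 Note: RPMI8826 multiple myeloma cell line at 5000 cells per well.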 The following applies: higher = more signal.
Assay [10] concerns the target E3 ubiquitin-protein ligase XIAP (Homo sapiens) (UniProt P98170). Briefly: small molecules binding XIAP protein – biophysical, small-molecule microarray, fluorescence 635 nm, primary screen (AID 1181).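 Note: score merges 667 nm emission and signal to noise over triplicate slides.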 The following applies: higher = more signal.
The subject of assay [11] is XIP peptide (Xip251-270) binding. The assay is described as follows: XIP fragment 251-270 binding compounds – biochemical, small-molecule microarray, fluorescence 635/667 nm, 0.1 µg/mL protein, primary screen (AID 1182). The following applies: fluorescent protein binding, 635 nm, higher = more signal, called active from +8 up or from −8 down.
Assay [12] has as its system XIP peptide (Xip251-270). Briefly: compounds binding XIP fragment 251-270 – biochemical, small-molecule microarray, fluorescence 635/667 nm, 0.5 µg/mL protein, primary screen (AID 1183). The following applies: fluorescence 635 nm, higher = more signal.
Assay [13] can be described thus: blood-stage malaria parasite viability loss – strain 3D7, DAPI fluorescence, 100 nL, primary screen (AID 1184).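 Note: parasites grown inside human red blood cells in medium with human serum.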 The following applies: P. falciparum 3D7 growth, 3 d, higher = more signal.
In assay [14] the target is Homeobox protein Hox-A13 (Mus musculus) (UniProt Q62424). The assay is described as follows: disruptors of Hoxa13 oligonucleotide interaction – biochemical, fluorescence polarization, labeled oligonucleotide, primary screen (AID 1185). The following applies: Hoxa13:DNA binding, 15 min, higher = more signal, called active from +8 up or from −8 down. Background: In fluorescence polarisation assays a small probe gives low polarisation when free and higher when bound to something large.
Chain of Homeobox protein Hox-A13 (Mus musculus) (Q62424 whole entry, looked up): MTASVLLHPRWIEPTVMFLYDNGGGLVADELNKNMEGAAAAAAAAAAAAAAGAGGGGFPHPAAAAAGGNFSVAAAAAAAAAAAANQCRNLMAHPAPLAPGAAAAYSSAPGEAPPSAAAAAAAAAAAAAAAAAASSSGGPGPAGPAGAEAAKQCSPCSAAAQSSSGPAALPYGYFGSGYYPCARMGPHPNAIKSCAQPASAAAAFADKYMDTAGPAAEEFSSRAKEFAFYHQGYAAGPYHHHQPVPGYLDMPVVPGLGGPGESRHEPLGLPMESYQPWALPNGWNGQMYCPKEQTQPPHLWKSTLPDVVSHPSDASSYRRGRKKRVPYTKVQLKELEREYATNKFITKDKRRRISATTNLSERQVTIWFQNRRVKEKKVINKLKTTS

Assay [15] can be described thus: blockers of DNA damage checkpoint Chk1 activation – imaging, HeLa, hydroxyurea, phospho-Chk1 antibody, percent positive cells, primary screen (AID 1186). The following applies: hydroxyurea-induced phospho-Chk1 immunofluorescence imaging, higher = more signal.
Assay [16] is described as follows: blockers of DNA damage checkpoint Chk1 activation – imaging, HeLa, hydroxyurea, phospho-Chk1 nuclear intensity, primary screen (AID 1187). The following applies: hydroxyurea-induced phospho-Chk1 immunofluorescence imaging, higher = more signal.

The source made the active and inactive calls. Unless noted, the rule behind the calls is not given here.

Chain of E3 ubiquitin-protein ligase XIAP (Homo sapiens) (P98170 whole entry, looked up, the tested form may be a part): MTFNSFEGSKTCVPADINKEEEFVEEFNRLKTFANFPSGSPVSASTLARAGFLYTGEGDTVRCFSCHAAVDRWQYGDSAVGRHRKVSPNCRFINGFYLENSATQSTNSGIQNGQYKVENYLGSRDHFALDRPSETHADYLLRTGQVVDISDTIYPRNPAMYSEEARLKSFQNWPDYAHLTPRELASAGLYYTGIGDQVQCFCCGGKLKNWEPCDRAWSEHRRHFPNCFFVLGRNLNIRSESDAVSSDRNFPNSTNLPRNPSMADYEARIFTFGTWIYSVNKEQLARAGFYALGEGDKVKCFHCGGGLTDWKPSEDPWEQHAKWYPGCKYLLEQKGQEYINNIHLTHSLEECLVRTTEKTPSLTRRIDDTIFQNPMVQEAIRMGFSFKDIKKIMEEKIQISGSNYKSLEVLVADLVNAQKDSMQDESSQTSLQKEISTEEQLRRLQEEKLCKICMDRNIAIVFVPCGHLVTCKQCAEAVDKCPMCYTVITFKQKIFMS

As to `COC(=O)[C@@]1(Cc2ccccc2)[C@H]2c3cc(C(=O)N4CCCC4)[nH]c3C[C@H]2CN1C(=O)c1ccccc1`, the z-score in [1] is -0.6; in assay [2], 0.146 (inactive); in assay [3] it was -0.89 (inactive); in [5], 0.026 (inactive); in assay [6], 0.198 (inactive); in assay [7] it was -0.79 (inactive). In addition, the z-score is -0.548 (inactive) in assay [8]; -0.183 in assay [9]; -0.0756 in assay [13]; -1.8 (inactive) in [14]; 1.1 (inactive) in assay [15]; 1.21 (inactive) in assay [16]. The composite z-score in assay [4] was -0.171 (inactive); in [10], -0.247; in [11], 0.282 (inactive); in [12] it was 0.659.
Consider `C=CC[C@@]1(C(=O)N2CCCCC2)N=C(c2ccc(OCCCO)cc2)O[C@@H]1c1ccccc1`, for which the z-score is 1.63 in [1]; -3.63 (inactive) in assay [2]; 1.6 (inactive) in [3]; -0.441 (inactive) in assay [5]; 0.404 (inactive) in assay [6]; -0.212 (inactive) in assay [7]. Also, the z-score was -0.155 (inactive) in assay [8]; 1.02 in assay [9]; -2.09 in assay [13]; -5.99 (inactive) in assay [14]; -0.377 (inactive) in assay [15]; -0.146 (inactive) in [16]. The composite z-score in assay [4] is -0.765 (inactive); in assay [10], 0.454; in assay [11], 0.0703 (inactive); in assay [12] it was 0.735.
For the compound `O=C1C2C=CC(C(O)c3cc(C(F)(F)F)cc(C(F)(F)F)c3)N(Nc3ccc([N+](=O)[O-])cc3)C2C(=O)N1c1ccccc1` (stereo not given), the z-score is -0.566 in [1]; 0.55 (inactive) in assay [2]; -0.683 (inactive) in assay [3]; 1.07 (inactive) in [5]; 0.565 (inactive) in assay [6]; -2.26 (inactive) in assay [7]. Further, the z-score in [8] was -1.25 (inactive); in [9], -2.18; in assay [13] it was -0.945; in [14], -3.06 (inactive); in [15], -0.198 (inactive); in assay [16] it was -0.331 (inactive). Also, the composite z-score in assay [4] is 0.665 (inactive); in [10], 0.29; in assay [11], 0.131 (inactive); in [12] it was 0.802.
For the compound `COC(=O)[C@@]1(Cc2ccccc2)[C@H]2c3cc(C(=O)N4CCCC4)n(Cc4ccsc4Br)c3C[C@H]2CN1C(=O)c1ccccc1`, the z-score is -1.08 in assay [1]; 0.666 (inactive) in [2]; -0.686 (inactive) in assay [3]; -0.0703 (inactive) in assay [5]; 1.15 (inactive) in assay [6]; -0.28 (inactive) in assay [7]. For the same compound, the z-score in assay [8] was 0.139 (inactive); in assay [9], -3.12; in assay [13], -1.16; in assay [14] it was -3.29 (inactive); in [15], 0.17 (inactive); in assay [16] it was 0.498 (inactive). The composite z-score was -0.876 (inactive) in assay [4], 0.218 in assay [10], 0.427 (inactive) in [11] and 0.77 in assay [12].
For the compound `O=C1OC[C@@H](c2ccccc2)N2CC(/C=C/c3ccccc3)=CC12` (stereo not given in full), the z-score was 0.015 in assay [1]; -2.25 (inactive) in assay [2]; 0.0637 (inactive) in assay [3]; -0.14 (inactive) in assay [5]; 0.388 (inactive) in assay [6]; -0.338 (inactive) in assay [7]. The z-score in assay [8] was -0.827 (inactive); in [9], 0.594; in [13], 0.643; in [14], -1.36 (inactive); in assay [15], -0.303 (inactive); in assay [16], -0.493 (inactive). Further, the composite z-score in [4] was 0.685 (inactive); in assay [10] it was -0.102; in [11], 0.587 (inactive); in [12], 0.0221.
Regarding `CCOC(=O)C1=CC[C@@H](c2ccccc2)N(S(=O)(=O)c2ccc(C)cc2)C1`, the z-score in assay [1] is -0.842; in assay [2], 1.39 (inactive); in [3] it was -1.31 (inactive); in [5] it was 0.465 (inactive); in [6], 1.82 (inactive); in [7], -0.866 (inactive). Also, the z-score was -0.869 (inactive) in [8]; -2.53 in assay [9]; -0.557 in [13]; -2.76 (inactive) in assay [14]; 0.107 (inactive) in [15]; -0.749 (inactive) in assay [16]. Also, the composite z-score in assay [4] is 0.806 (inactive); in assay [10] it was 0.0975; in [11], -0.4 (inactive); in [12], -0.654.
With `C=C(/C(=C/C[C@@H](OC(=O)c1ccncc1)c1ccccc1OCCO)c1cc(C(=O)OC)ccc1OC)C(C)C`, the z-score was -0.0182 in [1]; -0.0905 (inactive) in assay [2]; -0.9 (inactive) in assay [3]; 0.424 (inactive) in assay [5]; -0.0487 (inactive) in assay [6]; 0.315 (inactive) in [7]. Further, the z-score in assay [8] is 0.227 (inactive); in assay [9] it was -0.722; in assay [13] it was -2.94; in assay [14], -3.84 (inactive); in [15], -1.77 (inactive); in assay [16], -1.86 (inactive). Further, the composite z-score in assay [4] was -1.82 (inactive); in assay [10], 0.153; in [11] it was 0.214 (inactive); in assay [12] it was 0.596.
`O=C1NCC(=O)N2[C@@H]1C[C@@H](C(=O)O)[C@H]2c1ccc(O)cc1`: the z-score is 0.153 in [1]; -0.231 (inactive) in assay [2]; 0.393 (inactive) in [3]; 0.463 (inactive) in assay [5]; 0.414 (inactive) in assay [6]; -0.42 (inactive) in assay [7]. Besides, the z-score in [8] is -0.0242 (inactive); in [9], 0.205; in [13], 0.489; in assay [14], -1.91 (inactive); in assay [15], 0.0155 (inactive); in assay [16] it was 0.0565 (inactive). Moreover, the composite z-score is -0.273 (inactive) in assay [4], 0.0374 in assay [10], 1.26 (inactive) in [11] and 0.665 in [12].
On to `CC(C)C(CO)N1C(=O)[C@]2(C)C3C(=O)OCCC/C=C\[C@H]3OC23C=CCN(c2ccc(Cl)cc2)C(=O)[C@@H]13` (stereo not given in full), for which the z-score in assay [1] was -0.575; in assay [2], 0.0095 (inactive); in [3], -0.581 (inactive); in assay [5], -0.36 (inactive); in [6], -0.3 (inactive); in [7], -0.391 (inactive). Besides, the z-score in assay [8] was -0.261 (inactive); in [9], -0.713; in [13], 0.775; in assay [14], -6.76 (inactive); in assay [15] it was -0.199 (inactive); in [16], -0.181 (inactive). Further, the composite z-score is -1.04 (inactive) in assay [4], 0.117 in assay [10], 0.172 (inactive) in assay [11] and 0.146 in [12].
On to `COC(=O)[C@@]1(Cc2ccccc2)[C@H]2c3cc(C(=O)N4CCCC4)n(Cc4cc(F)cc5c4OCOC5)c3C[C@H]2CN1C(=O)c1ccccc1`, for which the z-score is -0.0185 in [1]; 0.978 (inactive) in [2]; -0.523 (inactive) in assay [3]; 0.122 (inactive) in assay [5]; -0.0989 (inactive) in [6]; -0.599 (inactive) in assay [7]. Moreover, the z-score in [8] is -0.37 (inactive); in assay [9], -0.312; in [13] it was -1.65; in assay [14] it was -5.42 (inactive); in [15] it was 0.189 (inactive); in assay [16], 0.435 (inactive). Moreover, the composite z-score in assay [4] is -0.354 (inactive); in assay [10] it was 0.392; in assay [11] it was 0.766 (inactive); in assay [12], 0.828.
